{"source": "PubChem BioAssay (EPA / NIEHS)", "note": "Inconclusive results are not listed. The source made the active and inactive calls. How the source made its calls: active means hit-call score of the fitted dose curve at least 0.9, where 1 is the maximum; inconclusive means response in the unintended direction; inactive means score below 0.9.", "data": [{"target": "PGR (gene 5241) (UniProt P06401)", "sequence (P06401 whole entry, looked up)": "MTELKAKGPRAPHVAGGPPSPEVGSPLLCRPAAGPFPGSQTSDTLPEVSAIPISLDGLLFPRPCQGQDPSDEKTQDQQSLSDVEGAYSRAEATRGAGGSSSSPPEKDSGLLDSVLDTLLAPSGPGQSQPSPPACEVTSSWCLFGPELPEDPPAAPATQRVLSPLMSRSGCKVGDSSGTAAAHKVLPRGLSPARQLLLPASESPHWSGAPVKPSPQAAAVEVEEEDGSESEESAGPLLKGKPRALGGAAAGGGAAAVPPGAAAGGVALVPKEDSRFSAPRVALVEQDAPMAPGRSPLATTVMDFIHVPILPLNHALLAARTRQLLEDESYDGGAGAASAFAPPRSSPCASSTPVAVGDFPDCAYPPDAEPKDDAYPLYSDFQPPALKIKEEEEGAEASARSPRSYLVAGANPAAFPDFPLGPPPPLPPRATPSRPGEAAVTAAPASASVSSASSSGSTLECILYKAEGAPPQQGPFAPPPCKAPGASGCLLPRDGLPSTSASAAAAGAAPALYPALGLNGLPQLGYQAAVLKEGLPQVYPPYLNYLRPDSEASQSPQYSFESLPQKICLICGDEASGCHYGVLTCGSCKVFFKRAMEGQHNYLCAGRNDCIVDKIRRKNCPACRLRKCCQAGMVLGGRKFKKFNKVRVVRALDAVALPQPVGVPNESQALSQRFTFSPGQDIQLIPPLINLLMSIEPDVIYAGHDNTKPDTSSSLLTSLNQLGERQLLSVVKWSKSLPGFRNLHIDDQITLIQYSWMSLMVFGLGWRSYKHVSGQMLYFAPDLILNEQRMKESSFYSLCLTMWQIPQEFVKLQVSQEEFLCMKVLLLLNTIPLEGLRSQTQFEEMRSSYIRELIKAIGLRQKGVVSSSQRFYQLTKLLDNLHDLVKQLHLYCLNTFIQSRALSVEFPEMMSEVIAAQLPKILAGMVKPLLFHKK", "assay": "NVS_NR_hPR: NovaScreen (NVS) Nuclear Receptor Binding Assay for human Progestron Receptor (PR) (AID 2283360);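 further: active means loss of bound radioligand signal versus DMSO baseline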", "protocol": "NVS_NR_hPR is a biochemical, single-readout assay that uses extracted gene-proteins from T47D in a cell-free assay. Measurements were taken 18 hours after chemical dosing in a 96-well plate.NVS_NR_hPR is one of one assay component(s) measured or calculated from the NVS_NR_hPR assay. It is designed to make measurements of radioligand binding, a form of binding reporter, as detected with scintillation counting signals by Lysate-based radiodetection technology.Data from the assay component NVS_NR_hPR was analyzed into 1 assay endpoint. This assay endpoint, NVS_NR_hPR, was analyzed in the positive analysis fitting direction relative to DMSO as the negative control and baseline of activity. Using a type of binding reporter, loss-of-signal activity can be used to understand changes in the binding as they relate to the gene PGR. Furthermore, this assay endpoint can be referred to as a primary readout, because the performed assay has only produced 1 assay endpoint. To generalize the intended target to other relatable targets, this assay endpoint is annotated to the nuclear receptor intended target family, where the subfamily is steroidal.\nBinding assays used specific radioligands (tritiated, iodinated) with non-radioactive competitive displacement ligands in agonist or antagonist protocols (as indicated) and various reference compounds and inhibitors to titrate specific binding to receptors and transporters. Most enzyme assays (CYPs, kinases, phosphatases, proteases, HDACs) used recombinant protein and specific substrates (fluorescence mostly, some colorimetric and radioactive) and inhibitors, followed by a biochemical separation of substrate and product. All assays for the biochemical HTS were initially run in duplicate at a single concentration (10 uM for CYP450 assays and 25 uM for all others). […] Each assay was run with positive and negative controls, and concurrent controls on every plate. The follow-up (secondary) screen tested active chemical-pairs in concentration series, as well as a few additional assays not tested in the primary screen, some selected negative inactives, and several cases re-run in the concentration series for confirmatory purposes.", "values": [{"compound": "Cn1cc[nH]c1=S", "outcome": "inactive"}, {"compound": "Cc1nccn1-c1ccc(Sc2cccc(C3(C(N)=O)CCOCC3)c2)cc1", "AC50": "6.18 µM (active)"}, {"compound": "C[C@@H](Oc1ccc(CNC(=O)c2cccnc2Oc2ccc3c(c2)OCO3)c(F)c1)C(=O)O", "outcome": "inactive"}, {"compound": "OCc1ccccc1", "outcome": "inactive"}, {"compound": "C[C@]12C=CC(=O)C=C1CC[C@H]1[C@@H]3C[C@@H](O)[C@](O)(C(=O)CO)[C@@]3(C)C[C@H](O)[C@@]12F", "outcome": "inactive"}, {"compound": "O=C(O)[C@H](O)[C@@H](O)C(=O)O", "outcome": "inactive"}, {"compound": "c1ccc(C(O[C@@H]2CCCN(CCc3ccc4c(c3)OCO4)C2)c2ccccc2)cc1", "outcome": "inactive"}, {"compound": "CCc1cccc(CC)c1N", "outcome": "inactive"}, {"compound": "OC[C@H]1O[C@@](CO)(O[C@H]2O[C@H](CO)[C@@H](O)[C@H](O)[C@H]2O)[C@@H](O)[C@@H]1O", "outcome": "inactive"}, {"compound": "CCCCCCCCCC", "outcome": "inactive"}, {"compound": "CCCc1ccccc1", "outcome": "inactive"}, {"compound": "O=S(=O)(O)c1ccc(N=Nc2c(O)ccc3cc(S(=O)(=O)O)ccc23)cc1", "outcome": "inactive"}, {"compound": "CCc1ccc(O)c(C(C)(C)C)c1", "outcome": "inactive"}, {"compound": "NC(=O)N1c2ccccc2C=Cc2ccccc21", "outcome": "inactive"}, {"compound": "CCCOc1ccc(S(=O)(=O)N2CCN(CC)CC2)cc1-c1nc2c(CC)n(Cc3ccccn3)nc2c(=O)[nH]1", "outcome": "inactive"}, {"compound": "O=C(NO)C1(NS(=O)(=O)c2ccc(Oc3ccc(F)cc3)cc2)CCOCC1", "AC50": "6.3 µM (active)"}]}]}
